Laboratory results as given in PubChem BioAssay (NCI).
About 79,000 compounds went through this panel and 15% of them were active in at least one assay; those are over-represented in the sample as a whole. The source made the active and inactive calls. Cut-off read from the data, not from the text of the source: active = growth inhibition above about 70%; inactive = the rest.

Legend:
[1] = NCI Yeast Anticancer Drug Screen. Data for the rad50 strain (AID 155);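 note: 0% = growth of vehicle-only cultures of the same strain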; settings: S. cerevisiae rad50 strain growth inhibition, active compounds read high
How it was run: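 Readout: growth inhibition relative to vehicle-treated cultures. Compound exposure was carried out in a genetically defined yeast strain deficient in DNA damage repair.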

[2] = NCI Yeast Anticancer Drug Screen. Data for the mec2-1 strain (AID 157); settings: S. cerevisiae mec2-1 strain, active compounds read high
How it was run: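 Vehicle-treated cultures served as reference for growth inhibition of compound-exposed mec2-1 yeast.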

[3] = NCI Yeast Anticancer Drug Screen. Data for the sgs1 mgt1 strain (AID 161);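 note: 0% = growth of cultures given vehicle only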; settings: S. cerevisiae sgs1 mgt1 strain, active compounds read high
How it was run: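 Inhibition of yeast growth, normalised to vehicle-treated controls, is reported for a strain bearing genetic alterations in DNA damage repair.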

[4] = NCI Yeast Anticancer Drug Screen. Data for the cln2 rad14 strain (AID 165);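 note: 0% = growth equal to vehicle treated cultures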; settings: S. cerevisiae cln2 rad14 strain, active compounds read high
How it was run: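 Each compound was tested on cln2 rad14 yeast. Inhibition of growth was calculated against vehicle-exposed controls.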

[5] = NCI Yeast Anticancer Drug Screen. Data for the bub3 strain (AID 167); settings: S. cerevisiae bub3 mutant strain, active compounds read high
How it was run: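 Readout: yeast growth inhibition, expressed relative to vehicle-only wells. The test organism is a mutant strain from a panel with lesions in DNA repair or checkpoint genes.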

[6] = NCI Yeast Anticancer Drug Screen. Data for the mlh1 rad18 strain (AID 175); settings: S. cerevisiae mlh1 rad18 strain growth inhibition, active compounds read high
How it was run: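 Vehicle-treated cultures served as the reference for growth inhibition in a yeast strain carrying DNA damage repair alterations exposed to each compound.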

[7] = at 5.0 µM (retest, dose inferred, filed as 0.5)
[8] = at 50.0 µM (retest, dose inferred, filed as 5.0)

Measured: growth inhibition

[Pt].c1ccc([PH+](CC[PH+](CC[PH+](c2ccccc2)c2ccccc2)CC[PH+](c2ccccc2)c2ccccc2)c2ccccc2)cc1
active: [1]; [8] 96% | [1]; at 50.0 µM 89.8% | [2]; [7] 97% | [2]; [8] 98% | [2]; at 50.0 µM 90.7% | [3]; [8] 97% | [3]; at 50.0 µM 91.7% | [4]; [8] 97% | [4]; at 50.0 µM 89.3% | [5]; [7] 93% | [5]; [8] 97% | [5]; at 50.0 µM 89.8% | [6]; [8] 97% | [6]; at 50.0 µM 88.7%
inactive: [1]; [7] 54% | [3]; [7] 28% | [4]; [7] 27% | [6]; [7] 68%

COc1ccc(CCNC(=S)/N=C\C(C(=O)c2ccccc2)=C(\O)c2ccccc2)cc1OC
inactive: [1]; [7] 1% | [2]; [7] 0% | [3]; [7] -2% | [4]; [7] -25% | [5]; [7] 0% | [6]; [7] 3%
active: [1]; [8] 95% | [1]; at 50.0 µM 99% | [2]; [8] 93% | [2]; at 50.0 µM 98.8% | [3]; [8] 75% | [3]; at 50.0 µM 99% | [4]; [8] 98% | [4]; at 50.0 µM 97.8% | [5]; [8] 99% | [5]; at 50.0 µM 98.8% | [6]; [8] 97% | [6]; at 50.0 µM 98.6%

COc1ncnc2nc(SC)[nH]c12
active: [1]; at 50.0 µM 99.7% | [2]; at 50.0 µM 99.8% | [3]; at 50.0 µM 99.6% | [4]; at 50.0 µM 99.7% | [5]; at 50.0 µM 99.7% | [6]; at 50.0 µM 99.5%
inactive: [1]; [7] -1% | [1]; [8] -2% | [2]; [7] 1% | [2]; [8] -2% | [3]; [7] -1% | [3]; [8] -4% | [4]; [7] 0% | [4]; [8] -2% | [5]; [7] -1% | [5]; [8] -4% | [6]; [7] 0% | [6]; [8] -4%

c1csc(-c2nnc(C34CC5CC(CC(C5)C3)C4)o2)c1
active: [1]; [8] 93% | [2]; [8] 95% | [3]; [8] 97% | [3]; at 50.0 µM 83.3% | [4]; [8] 76% | [5]; [8] 98% | [5]; at 50.0 µM 86.3% | [6]; [8] 98%
inactive: [1]; [7] -31% | [1]; at 50.0 µM 61.5% | [2]; [7] -12% | [2]; at 50.0 µM 55.3% | [3]; [7] -24% | [4]; [7] -2% | [4]; at 50.0 µM 7.3% | [5]; [7] -10% | [6]; [7] -12% | [6]; at 50.0 µM 65.3%

Cn1cnc([N+](=O)[O-])c1Sc1nnnn1-c1ccccc1
inactive: [1]; [7] 53% | [2]; [7] 29% | [3]; [7] 47% | [3]; at 50.0 µM 68.7% | [4]; [7] 32% | [4]; [8] 51% | [4]; at 50.0 µM 36.1% | [5]; [7] 42% | [6]; [7] 60%
active: [1]; [8] 86% | [1]; at 50.0 µM 82% | [2]; [8] 70% | [2]; at 50.0 µM 75.8% | [3]; [8] 71% | [5]; [8] 75% | [5]; at 50.0 µM 80.8% | [6]; [8] 91% | [6]; at 50.0 µM 80.5%

N#CN=[N+]([O-])c1ccc(C(=O)O)cc1
active: [1]; [7] 80% | [1]; [8] 89% | [1]; at 50.0 µM 91.5% | [2]; [7] 87% | [2]; [8] 93% | [2]; at 50.0 µM 93.8% | [3]; [7] 96% | [3]; [8] 91% | [3]; at 50.0 µM 91.3% | [4]; [7] 99% | [4]; [8] 84% | [4]; at 50.0 µM 91.6% | [5]; [7] 96% | [5]; [8] 87% | [5]; at 50.0 µM 91.5% | [6]; [7] 96% | [6]; [8] 89% | [6]; at 50.0 µM 90.9%

COC(CO)(OC)c1ccccc1
inactive: [1]; [7] -163% | [1]; [8] -65% | [1]; at 50.0 µM -0.65% | [2]; [7] -50% | [2]; [8] -50% | [2]; at 50.0 µM -2.9% | [3]; [7] -66% | [3]; [8] -49% | [3]; at 50.0 µM -9% | [4]; [7] -63% | [4]; [8] -70% | [4]; at 50.0 µM 25.6% | [5]; [7] -70% | [5]; [8] -71% | [5]; at 50.0 µM -29.1% | [6]; [7] -128% | [6]; [8] -130% | [6]; at 50.0 µM 3.5%

COc1ccc(C(=O)C2C(=O)C(=O)OC2C2OC(=O)C(=O)C2C(=O)c2ccc(OC)cc2)cc1 (configuration not stated)
inactive: [1]; [7] -1% | [1]; [8] 2% | [1]; at 50.0 µM -9.6% | [2]; [7] -3% | [2]; [8] -3% | [2]; at 50.0 µM -7.3% | [3]; [7] 0% | [3]; [8] 2% | [3]; at 50.0 µM -8.2% | [4]; [7] -4% | [4]; [8] 1% | [4]; at 50.0 µM -15.3% | [5]; [7] 0% | [5]; [8] -5% | [5]; at 50.0 µM 3.05% | [6]; [7] 0% | [6]; [8] -1% | [6]; at 50.0 µM -15.7%

O=C(CC(=O)C(F)(F)F)c1ccc(-c2ccccc2)cc1
inactive: [1]; [7] 27% | [2]; [7] 45% | [3]; [7] 39% | [4]; [7] 14% | [5]; [7] 36% | [6]; [7] 45%
active: [1]; [8] 99% | [1]; at 50.0 µM 97% | [2]; [8] 99% | [2]; at 50.0 µM 98.2% | [3]; [8] 99% | [3]; at 50.0 µM 98% | [4]; [8] 98% | [4]; at 50.0 µM 97.8% | [5]; [8] 99% | [5]; at 50.0 µM 97.2% | [6]; [8] 99% | [6]; at 50.0 µM 98.7%
